SMILES strings stand for the structures. Several values for one entry are separate records, joined by “and”; a condition that tells them apart may be missing. Equal values may be shown once. Screen size: about 16,000 compounds; about 5,800 (36%) were called active. Inconclusive results (about 23%) are left out. Calls follow the shape of the dose curve; as a rule, active = well fitted curve in the direction sought with a large enough effect; inconclusive = small, poorly fitted or top-dose-only effect, or effect the other way; inactive = no such curve, though single readings can be large or run the other way. The list shows a part of the results. Where a structure was tested more than once in an assay, its records may differ in their call.
% is scaled to controls: 0 for no effect and ±100 for the full control effect.

The assay deals with Cytochrome P450 2C19 (Homo sapiens) (UniProt P33261). The assay is described as follows: Cytochrome panel assay with activity outcomes. Particulars: recombinant CYP, pro-luciferin dealkylation, luminescence, p450-cyp2c19; series mostly up to 57.1 µM.
Chain of Cytochrome P450 2C19 (Homo sapiens) (P33261 whole entry, looked up): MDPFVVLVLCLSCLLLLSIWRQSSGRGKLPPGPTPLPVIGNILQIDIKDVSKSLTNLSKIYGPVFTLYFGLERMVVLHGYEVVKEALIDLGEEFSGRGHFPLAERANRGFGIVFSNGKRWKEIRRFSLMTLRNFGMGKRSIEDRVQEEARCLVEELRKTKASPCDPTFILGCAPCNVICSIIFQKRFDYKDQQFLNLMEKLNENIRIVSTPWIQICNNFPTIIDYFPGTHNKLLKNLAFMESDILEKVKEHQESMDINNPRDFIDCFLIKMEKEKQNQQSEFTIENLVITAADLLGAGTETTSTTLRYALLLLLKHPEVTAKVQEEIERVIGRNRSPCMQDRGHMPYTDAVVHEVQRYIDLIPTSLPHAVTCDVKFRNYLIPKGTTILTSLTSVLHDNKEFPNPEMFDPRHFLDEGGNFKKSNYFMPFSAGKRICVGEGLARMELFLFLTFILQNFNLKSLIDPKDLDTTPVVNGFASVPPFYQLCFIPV
With `O=S(=O)(N/N=C\c1ccc2c(c1)OCO2)c1ccc(Cl)cc1`, the AC50 was 0.794 µM (active). The same measure, in the same setting: under `O=C(O)c1cccnc1C(=O)O` stands “inactive”. For `Cc1ccc(Sc2nc(C)cc(C)c2S(C)(=O)=O)cc1`, the AC50 was 3.16 µM (active). Turning to `COc1ccc(NC(=O)N2CC3(CCN(S(=O)(=O)c4ccccc4)CC3)C2)cc1`, the AC50 entry is “inactive”. In the case of `CCOC(=O)c1cccc(C(=O)OCC)n1`, the AC50 entry is “inactive”.

In the case of `CCCc1cc2c(cc1NC(=O)c1ccccc1Cl)OCO2`, the half-maximal activity concentration (AC50) was 0.398 µM (active). Turning to `COC(=O)c1[nH]c2ccc(Br)cc2c1NC(=O)CN1CCCc2ccccc21`, the AC50 was 7.94 µM (active). Same read-out and setting: under `COc1ccc2[nH]cc(CCNc3cc(-c4cccc(C#N)c4)ncn3)c2c1` stands 7.94 µM (active); under `Cc1ccc(C(=O)COC(=O)CNC(=O)C(c2ccccc2)c2ccccc2)cc1[N+](=O)[O-]`, 5.01 µM (active). For the compound `O=C1C[C@@H](O)[C@@H](O)[C@H]2[C@@H]3C(=O)N(Cc4ccccc4)C(=O)[C@@H]3CC[C@H]12`, the activity, negative = inhibition is -9.62% [at 11.4 µM] (inactive) and 25.4% [at 11.4 µM] (inactive). Take `CCn1c2ccccc2c2cc(NC(=O)CSc3nnc(-c4ccc(OC)c(OC)c4)n3N)ccc21`: the AC50 was 7.94 µM (active). As to `COc1ccc(-n2c(C)nn(C)c2=O)cc1`, the AC50 entry is “inactive”. On the same count and under the same terms, in the case of `N[C@](CC1c2ccccc2Oc2ccccc21)(C(=O)O)[C@@H]1C[C@@H]1C(=O)O` it was “inactive”. Still for that read-out and setting: under `CCc1nnc(NC(=O)C2Cc3ccccc3CN2S(=O)(=O)c2ccc(C)cc2)s1` (configuration not stated) stands 0.631 µM (active). In the case of `O=c1c(-c2cccs2)nc2cncnc2n1C1CC1`, the AC50 result is “inactive”. On to `CN(C)CCOC(=O)[C@@H](c1ccccc1)C1(O)CCCC1`, for which the AC50 entry is “inactive”.

Regarding `CCCS(=O)(=O)N1CCCC(C(=O)NCCN2CCC(Cc3ccccc3)CC2)C1` (configuration not stated), the AC50 entry was “inactive”. For `Nc1ncnc2c1ncn2[C@H]1O[C@@H](C(=O)O)[C@@H](O)[C@H]1O`, the activity, negative = inhibition is -9.53% [at 11.4 µM] (inactive). Take `CC(C)(C)C1CCc2c(C(=O)N/N=C/c3cccs3)csc2C1` (configuration not stated): the AC50 is 6.31 µM (active). For `O=C(Nc1ccc(OC(=O)c2cccnc2)cc1)c1cccnc1`, the AC50 result was “inactive”. In the case of `NC/C=C\C(=O)O`, the AC50 entry is “inactive”. For `c1ccc(C(c2ccccc2)N2CCC3(CCNCC3)CC2)cc1`, the AC50 was 3.98 µM (active). As to `Cc1cccc(N2CCN(C(=O)CCCn3c(=S)[nH]c4cc5c(cc4c3=O)OCO5)CC2)c1C`, the half-maximal activity concentration (AC50) is 2.82 µM (active).

For `CCOC(=O)Cc1csc(NC(=O)c2ccc(S(=O)(=O)N3CCCCC3)cc2)n1`, the AC50 is 14.1 µM (active). On the same count and under the same terms, in the case of `CCCCCOC(=O)CSc1nnc(-c2ccccc2)c(=O)[nH]1` it was 8.91 µM (active); in that of `COCCn1c(=O)c(C)nc2cnc(N(C)C)nc21`, “inactive”. For `CSCC[C@@H]1NC(=O)C/C=C\[C@@H](C)COC(=O)[C@@H](C)COC1=O`, the activity, negative = inhibition is 30.8% [at 11.4 µM] (inactive). Take `COC(=O)[C@@H]1C[C@H]1[C@@H](NC(=O)c1cccnc1)c1ccccc1`: the AC50 result is “inactive”. Regarding `C=CCn1c(SCc2ccccc2)nc2scc(-c3ccc(C)o3)c2c1=O`, the AC50 entry was “inactive”.

As to `O=C(NNC(=O)C1CC(c2cccnc2)=NO1)Nc1cccc(F)c1` (configuration not stated), the AC50 result is “inactive”.

Turning to `Cc1ccc(COc2ccc(Br)cc2/C=N/O)cc1`, the concentration at half-maximal activity (AC50) is 1 µM (active).

On to `COc1ccc2nc3c(c([Si](C)(C)C(C)(C)C)c2c1)Cn1c-3cccc1=O`, for which the AC50 was 2 µM (active). On the same count and under the same terms, under `CSc1nncc(-c2ccc(F)c(F)c2)n1` stands 11.2 µM (active). As for `Cc1cnc(CNc2ncnc3ccc(-c4ccc(N(C)C)cc4)cc23)cn1`, the AC50 is 15.8 µM (active).

Regarding `c1cn(-c2ncnc3ccc(-c4ccoc4)cc23)cn1`, the AC50 was 10 µM (active).

Regarding `CCC(=O)Nc1cc2c(cc1C(=O)c1ccccc1)OCCO2`, the AC50 was 14.1 µM (active). On the same count and under the same terms, in the case of `CS(=O)(=O)Nc1ccc([N+](=O)[O-])cc1OC1CCCCC1` it was 0.0794 µM (active); in that of `C[C@@H]1CN(CCCn2c3ccccc3c3ccccc32)C[C@H](C)N1`, 3.16 µM (active).

Turning to `Cc1cccc(N(CC(=O)NC2CCCC2)C(=O)c2cc3cc4cccc(C)c4nc3s2)c1C`, the AC50 was 3.98 µM (active). As to `Clc1cccc(Cl)c1NC1=NCCN1`, the AC50 result was “inactive and 5.01 µM (active)”.

Consider `N#Cc1cccc(-c2cncnc2NCc2cccs2)c1`, for which the AC50 is 7.94 µM (active). Regarding `CC(C)NC[C@@H](O)COc1ccc(CCOCC2CC2)cc1`, the AC50 result was “inactive”. Same read-out and setting: in the case of `N#Cc1cccc(-c2nc(N3CCNCC3)c3ccccc3n2)c1` it was “inactive”. As to `CCN(CC)[C@@H](C)CN1c2ccccc2Sc2ccccc21`, the AC50 result is “inactive”. For the compound `Cc1ccc(S(=O)(=O)CCc2nnc(NC(=O)COc3cccc(C)c3)s2)cc1`, the AC50 result is “inactive”. As to `CCCS(=O)(=O)N1CCCC(C(=O)NCCCOC(C)C)C1` (configuration not stated), the AC50 entry is “inactive”. `Clc1ccccc1-c1cc(NCc2ccccc2)ncn1`: the concentration at half-maximal activity (AC50) was 7.94 µM (active).

Regarding `N[C@@H](CCCP(=O)(O)O)C(=O)O`, the AC50 result was “inactive”. Same read-out and setting: in the case of `S=C(Nc1ccccc1)Nc1ccccc1C#Cc1ccccc1` it was 3.16 µM (active).

`Cc1ccccc1CN1C2=NCCN2C(=O)C2=C1CCN(Cc1ccccc1)C2`: the activity, negative = inhibition is 10.2% [at 11.4 µM] (inactive). Take `c1ccc(-c2nc(NCCCn3ccnc3)c3oc4ccccc4c3n2)cc1`: the half-maximal activity concentration (AC50) is 0.158 µM (active). Take `C[C@@]12CCC(=O)C=C1CC[C@@H]1[C@@H]2[C@H](O)C[C@]2(C)[C@@H]1CC[C@]2(O)C(=O)CO`: the activity, negative = inhibition was 16.8% [at 25.6 µM] (inactive).

Broadly, the AC50 is the concentration giving half of the maximal activity seen.

These data come from PubChem BioAssay AID1851 (National Center for Advancing Translational Sciences (NCATS), 2009).
